Screen size: about 1,400 compounds; about 380 (27%) were called active. This is one part of the list. A number with no mark means an inactive call.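 How the source made its calls: active means mean inhibition above 50% across duplicate retests at 10 µM; inactive means the rest.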
Assay: yeast NALP1 reporter signal suppression – S. cerevisiae, luminescence, single concentration, NALP1 inhibitor project, confirmation (AID 488841);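 further: plate controls were DMSO in galactose medium for no effect and cells in plain SD medium for full effect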
Conditions: S. cerevisiae NALP1/ASC/Caspase-1 reporter, beta-gal luminescence; at 10 µM; active compounds read high

SMILES | inhibition
CNC(=O)C(NC(=O)c1ccccc1)=C(C)C | 30.4%
Cc1cc(N/N=C/c2ccccc2Cl)nc(NCc2ccccc2)n1 | 43.6%
CN(Cc1ccccc1)c1ncnc2c1cnn2-c1ccccc1 | 49.5%
N#Cc1ccc(-c2ccc(Cl)cc2)nc1SCC(=O)c1cccc(Cl)c1 | 26.4%
Cc1cccc(N2Cc3ccccc3C2=NC(=O)c2ccc(Cl)nc2)c1 | 26.5%
CCOc1ccc(C(=O)C(CN2CCOCC2)c2ccccc2)cc1 (stereo not given) | 51.9% (active)
NC(C(=O)O)C1CC(Cl)=NO1 (stereo not given) | 24.8%
CC(C)(C#CCN1CCCCC1)OCCOC(c1ccccc1)c1ccccc1 | 28.1%
C/C(=N/NC(=O)c1nnn(-c2nonc2N)c1COc1ccccc1)c1ccc(O)cc1 | 22.6%
CC(/C=N/NC(=O)CCn1nnc2ccccc21)=C\c1ccccc1 | 38.2%
O=C(O)/C=C/C(=O)OC1CC2CCC1C2 (stereo not given) | 24.1%
CCC(=O)Nc1cccc(-c2nc3ccccc3o2)c1 | 69.3% (active)
CCOC(=O)c1ccc(NC(=O)CC2Sc3ncnn3C2=O)cc1 (stereo not given) | 70.7% (active)
Cc1cc(Br)ccc1OCCn1ccnc1 | 43%
O=C1/C(=C/c2ccco2)Cc2ccccc21 | 38.1%
CCCc1nc2ccc(NC(=O)c3ccco3)cc2c(=O)n1Cc1ccccc1Cl | 27%
CC(C)CC(=O)c1c[nH]c(C(=O)NCc2cccs2)c1 | 22.6%
COc1ccc(/C=C/C(=O)Nc2ccc3c(c2)CCC3)cc1OC | 79.2% (active)
CSCCNC(C)=O | 15%
CC(C)(C)C1=CC(=O)C(=O)C(C(C)(C)C)=C1 | 20%
COc1ccc(-c2noc(CCC(=O)N3CCC(C)CC3)n2)cc1 | 48%
CCOC(=O)C1(Cc2ccc(OC)cc2)CCN(C(=O)CCc2cnccn2)CC1 | 25.1%

SMILES | inhibition
O=C(Nc1cccc(-c2cn3ccccc3n2)c1)c1cccc(Cl)c1 | 39.9%
Cc1c(N)c(C(C)(C)C)cc(C(C)(C)C)c1[N+](=O)[O-] | 29.1%
CCOC(=O)C1CCCN(C2CC(=O)N(c3cccc(C(F)(F)F)c3)C2=O)C1 (stereo not given) | 32.6%
Oc1c(CN2CCCCC2)cc(Br)c2cccnc12 | 26.2%
O=C(Nc1ccc2c(c1)CCC2)c1ccccc1 | 73.4% (active)
O=C(Cn1c(=O)oc2ccccc21)Nc1ccc(Cl)cc1 | 33%
O=C(c1ccc(S(=O)(=O)c2ccccc2)cc1)N1CCCCCC1 | 32.5%
O=C(NCCc1csc(-c2ccccc2)n1)c1ccc(Br)o1 | 57.4% (active)
CCOc1nc(-c2ccccc2Cl)ccc1C#N | 42.2%
COc1ccc(OCC(=O)NC(=S)N2CCCc3ccccc32)cc1 | 28.5%
O=C(O)CC(Cn1cnnn1)c1ccccc1 (stereo not given) | 25.9%
OCCN(CCO)c1ncnc2c1oc1ccc(Br)cc12 | 31.3%
C=CCNC(=O)/C(C#N)=C/c1c(C)nn(-c2ccccc2)c1Cl | 60.3% (active)
CC1CCCN(CCC(=O)c2ccc(Br)cc2)C1 (stereo not given) | 28.8%
Cc1ccc2cc(CN(Cc3ccco3)C(=O)NC3CCCCC3)c(=O)[nH]c2c1C | 18.7%
COc1cc2c(cc1NC(=S)Nc1ccccc1C)oc1ccccc12 | 26.9%
COC(=O)c1ccccc1SC1CC(=O)N(c2cccc(C)c2)C1=O (stereo not given) | 34%
Cc1ccc(NC(=O)/C=C\C(=O)NCC(=O)O)cc1C | 30.8%
COC(=O)c1sccc1NC(=O)c1csc(C)c1 | 54% (active)
COC1=C(Nc2ccccc2)C(=O)c2ccccc2C1=O | 17.4%
N=c1n(CC(=O)c2ccc([N+](=O)[O-])cc2)c2ccccc2n1Cc1ccccc1Cl | 25.6%
C(=C\c1nc(N2CCCC2)c2ccccc2n1)/c1ccccc1 | 78.1% (active)

SMILES | inhibition
O=C1/C(=C\c2cccnc2)CN(Cc2ccccc2)C/C1=C\c1cccnc1 | 22.2%
CCOc1ccc(N=c2oc3cc(O)ccc3cc2C(=O)NCC2CCCO2)cc1 (stereo not given) | 24.5%
CCN(CC)CCCOc1ccc(Cl)c(Cl)c1 | 44.2%
O=[N+]([O-])c1cc(Cc2ccccc2)cc(C=Nc2ccc(N3CCOCC3)cc2)c1O | 47.5%
S=C(NCCCc1ccccc1)Nc1ccc(Cl)cc1 | 86.3% (active)
O=C(O)c1ccc(S(=O)(=O)/N=C2\C=C(Nc3ccccc3F)C(=O)c3ccccc32)cc1 | 98.8% (active)
COC(=O)C(Cc1ccccc1)NC(=O)COc1ccc(C(C)(C)C)cc1 (stereo not given) | 36.6%
CCCc1cc(C(=O)Nc2cccc(Cl)c2)no1 | 67.2% (active)
CCOC(=O)C1=NN(C(=O)c2ccc(C)cc2)C(O)(c2ccc(Cl)cc2)C1 (stereo not given) | 45.7%
Cc1cc(C)n(C(C[N+](=O)[O-])c2ccc(Cl)cc2)n1 (stereo not given) | 92% (active)
CC(C)(C)n1nc(-c2ccc(F)cc2)c2c(N)ncnc21 | 91.7% (active)
COc1ccccc1N1C(=O)C2CCC(c3ccccc3)CC2C1=O (stereo not given) | 40.1%
CN(C)CCN(C(=O)/C=C/c1cccs1)c1nc2c(F)cc(F)cc2s1 | 51.6% (active)
CC(C)Oc1ccc2c(=O)c(-c3ccccc3)coc2c1 | 66.2% (active)
O=C(/C=C/Sc1ccccc1)c1ccc(Cl)cc1 | 38.4%
CCSc1nnc(-c2ccncc2)n1Cc1ccccc1 | 35.8%
Clc1ccc(Nc2ccc(NCc3ccccc3)nn2)cc1 | 75.7% (active)
O=C(CN1CCN(c2cccc(Cl)c2)CC1)Nc1ccc(S(=O)(=O)N2CCOCC2)cc1 | 35.4%
CCOC(=O)N1CCN(CC(O)COc2ccccc2C(C)(C)C)CC1 (stereo not given) | 42.4%
COc1ccc(N2C(=O)C3[C@@H](C2=O)C2(Cl)C(Cl)=C(Cl)C3(Cl)C2(OC)OC)cc1 (stereo not given in full) | 42%
Cc1[nH]n(-c2ccccc2)c(=O)c1C(C[N+](=O)[O-])c1ccc(Cl)cc1 (stereo not given) | 77.5% (active)
